Results on 11 molecules are retold here after PubChem BioAssay (NCI).

SMILES strings stand for the structures. Compounds without any hit were thinned out: in the full panel of roughly 83,000, 20% have a hit.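 The endpoint reported here, percent growth, reads 100 for growth as untreated, 0 for no net growth and -100 for all cells dead.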 A number with no mark means an inactive call. The source made the active and inactive calls. Rule for the calls: active = growth percent below 10; inactive = the rest.

Some test systems named below: DU-145 prostate; K-562 leukemia; MALME-3M melanoma; MDA-MB-231 breast; RXF 393 renal; SF-268 CNS; SF-295 CNS; SF-539 CNS; UACC-257 melanoma; M14 melanoma; HT29 colon; SNB-75 CNS; SNB-19 CNS; U251 CNS; PC-3 prostate; SK-MEL-5 melanoma; UACC-62 melanoma; LOX IMVI melanoma; SK-MEL-28 melanoma; HCT-15 colon.
Holding throughout (test): NCI-60 one-dose screen, 48 h (100 = growth as untreated, 0 = no growth, -100 = all killed)
What all share (details): 10 µM unless noted

Turning to `CS(=O)c1cccc(-c2ccc3nc(N)n(-c4ccc(C(F)(F)F)cc4)c(=O)c3c2)c1` (stereo not drawn), the growth in the assay with DU-145 prostate is 103%; with K-562 leukemia it was 96.2%; with MALME-3M melanoma, 78.6%; in the assay with MDA-MB-231 breast, 90.5%; in the assay with RXF 393 renal it was 92.5%; with SF-268 CNS, 89.1%. The growth in the assay on SF-295 CNS was 92.1%; in the assay on SF-539 CNS, 91.7%; with UACC-257 melanoma, 101%; with M14 melanoma, 99.5%; with HT29 colon, 99.8%; in the assay on SNB-75 CNS, 114%. Also, the growth with SNB-19 CNS was 91.7%; in the assay on U251 CNS it was 88.9%; in the assay with PC-3 prostate, 83.5%; in the assay on SK-MEL-5 melanoma it was 87.8%; in the assay with UACC-62 melanoma it was 95%; in the assay on LOX IMVI melanoma it was 88.1%. Also, the growth in the assay with SK-MEL-28 melanoma was 114%.
With `COc1c(CCC[P+](c2ccccc2)(c2ccccc2)c2ccccc2)cc2c(c1OC)OCO2`, the growth is 23.5% with DU-145 prostate; 12.3% with K-562 leukemia; 9.97% (active) with MALME-3M melanoma; -8.84% (active) with MDA-MB-231 breast; 29% in the assay on RXF 393 renal; 15.4% in the assay with SF-268 CNS. Besides, the growth in the assay on SF-295 CNS was 20.8%; in the assay on SF-539 CNS, 20.2%; in the assay on UACC-257 melanoma, -3.96% (active); in the assay with M14 melanoma, 12.2%; with HT29 colon, 38.2%; in the assay on SNB-75 CNS it was -3.69% (active). The growth in the assay on SNB-19 CNS is 9.64% (active); in the assay on U251 CNS, 7.32% (active); in the assay with PC-3 prostate, -0.165% (active); in the assay on SK-MEL-5 melanoma, -68.6% (active); in the assay with UACC-62 melanoma, -3.8% (active); in the assay with LOX IMVI melanoma, 15.9%. The growth in the assay with SK-MEL-28 melanoma was 25.1%.
On to `Cn1ccc2c(c1=O)C(=O)c1nccc3c1c-2nc1ccccc13`, for which the growth is -88.3% (active) in the assay on DU-145 prostate; -46.6% (active) in the assay on K-562 leukemia; 89.3% in the assay with MALME-3M melanoma; -85.5% (active) in the assay on MDA-MB-231 breast; 40.8% with RXF 393 renal; -69.2% (active) with SF-268 CNS. For the same molecule, the growth with SF-295 CNS is -66% (active); with SF-539 CNS, -28.9% (active); in the assay with UACC-257 melanoma, 108%; in the assay with M14 melanoma, 82.9%; in the assay with HCT-15 colon it was -61.4% (active); in the assay on SNB-19 CNS it was -74.4% (active). The growth was -92.9% (active) with U251 CNS; -44.8% (active) with PC-3 prostate; 95% in the assay with SK-MEL-5 melanoma; 91.7% with UACC-62 melanoma; -98.4% (active) in the assay with LOX IMVI melanoma; 106% in the assay on SK-MEL-28 melanoma.
Turning to `COc1ccc(NC(=O)CSc2nnc(-c3cc(-c4ccc(S(N)(=O)=O)cc4)nc4ccccc34)n2-c2ccccc2)cc1`, the growth in the assay with DU-145 prostate is 96.6%; in the assay with K-562 leukemia it was 66.4%; with MALME-3M melanoma it was 77.5%; in the assay with MDA-MB-231 breast it was 72.8%; in the assay with RXF 393 renal it was 81.9%; with SF-268 CNS, 68.6%. The growth in the assay on SF-295 CNS is 94.5%; in the assay on SF-539 CNS, 78.4%; in the assay with UACC-257 melanoma it was 103%; with M14 melanoma, 86.1%; in the assay on HT29 colon, 86.4%; with SNB-75 CNS it was 55.7%. Moreover, the growth with SNB-19 CNS is 82.5%; in the assay with U251 CNS, 85.5%; in the assay on PC-3 prostate, 65.9%; in the assay on SK-MEL-5 melanoma, 74.6%; in the assay with UACC-62 melanoma it was 65.3%; in the assay with LOX IMVI melanoma, 90.3%. Also, in the assay with SK-MEL-28 melanoma, the growth was 80.6%.
As for `COC(=O)[C@]12CC[C@@H](C)[C@H](C)[C@@H]1C1=CC[C@@H]3[C@@]4(C)C(C=O)=C[C@@](C)(COC(C)=O)C4=CC[C@@]3(C)[C@]1(C)CC2`, the growth is -6.88% (active) in the assay on DU-145 prostate; 5.59% (active) with K-562 leukemia; -65.5% (active) in the assay on MALME-3M melanoma; -26.6% (active) in the assay on MDA-MB-231 breast; -58.9% (active) in the assay with RXF 393 renal; -3.01% (active) with SF-268 CNS. For the same molecule, the growth in the assay with SF-295 CNS was 0.263% (active); in the assay on SF-539 CNS, -50.8% (active); with UACC-257 melanoma it was -41.3% (active); in the assay on M14 melanoma, -48.4% (active); in the assay with HT29 colon it was -31.5% (active); in the assay with SNB-75 CNS it was 15.7%. In addition, the growth with SNB-19 CNS was 29.8%; in the assay on U251 CNS, -25.8% (active); with PC-3 prostate, 12.7%; in the assay with SK-MEL-5 melanoma it was -36.6% (active); in the assay on UACC-62 melanoma, -11.1% (active); with LOX IMVI melanoma it was -93.7% (active). The growth in the assay with SK-MEL-28 melanoma was -60.2% (active).
For the molecule `Fc1ccc(CNc2c3ccccc3nc3ccccc23)cc1F`, the growth in the assay with DU-145 prostate is 39.5%; in the assay on K-562 leukemia, 12.3%; in the assay with MALME-3M melanoma, 50.7%; in the assay on MDA-MB-231 breast, 34.8%; in the assay on RXF 393 renal, 7.37% (active); with SF-268 CNS it was 57.2%. The growth with SF-295 CNS is 29.8%; in the assay on SF-539 CNS, 22.1%; in the assay with UACC-257 melanoma, 65.1%; in the assay on M14 melanoma it was 43.1%; in the assay with HT29 colon it was 13.4%; in the assay with SNB-75 CNS, 66.2%. Besides, the growth was 32.9% in the assay with SNB-19 CNS; 30.3% with U251 CNS; 35.7% with PC-3 prostate; 66.2% in the assay on SK-MEL-5 melanoma; 60% with UACC-62 melanoma; 12.5% with LOX IMVI melanoma. In addition, in the assay with SK-MEL-28 melanoma, the growth is 82.4%.
Consider `CCOc1ccccc1-n1c(CN2CCN(C(=O)COc3ccc(CNCCCCCCN4C5CCCC4CC(OC(=O)Nc4cc(C)ccc4OC)C5)cc3)CC2)nc2ccccc2c1=O` (stereo not drawn), for which the growth is -98.5% (active) in the assay on DU-145 prostate; -56.9% (active) in the assay on K-562 leukemia; -84.9% (active) with MALME-3M melanoma; -91.1% (active) in the assay with MDA-MB-231 breast; -76.8% (active) in the assay on RXF 393 renal; -77.1% (active) in the assay with SF-268 CNS. Also, the growth with SF-295 CNS was -92.6% (active); with SF-539 CNS, -92.8% (active); with UACC-257 melanoma, -95.6% (active); with M14 melanoma, -77.6% (active); in the assay with HT29 colon, -85.6% (active); in the assay with SNB-75 CNS it was -99.2% (active). Also, the growth is -89.9% (active) in the assay with SNB-19 CNS; -99.2% (active) with U251 CNS; -85.6% (active) with PC-3 prostate; -96.5% (active) in the assay with SK-MEL-5 melanoma; -89.3% (active) in the assay on UACC-62 melanoma; -92% (active) in the assay on LOX IMVI melanoma. For the same molecule, the growth with SK-MEL-28 melanoma is -93% (active).
In the case of `COc1cc(N=Nc2ccc(N)cc2)c(OC)cc1N=Nc1ccccc1.[Cl][Zn][Cl]`, the growth is 118% in the assay on DU-145 prostate; 104% with K-562 leukemia; 74.1% in the assay on MALME-3M melanoma; 84.6% in the assay on MDA-MB-231 breast; 114% with RXF 393 renal; 96.5% in the assay on SF-268 CNS. In addition, the growth is 116% in the assay on SF-295 CNS; 87.9% with SF-539 CNS; 109% with UACC-257 melanoma; 101% in the assay on M14 melanoma; 113% in the assay with HT29 colon; 80.9% with SNB-75 CNS. The growth in the assay with SNB-19 CNS was 105%; in the assay with U251 CNS, 104%; in the assay with PC-3 prostate, 90.7%; with SK-MEL-5 melanoma it was 102%; in the assay on UACC-62 melanoma, 92.2%; with LOX IMVI melanoma, 88%. In the assay on SK-MEL-28 melanoma, the growth was 109%.
On to `Cc1ccc(/C=C/c2c(C(=O)/C=C/c3ccc(C(F)(F)F)cc3)c(C)nc3ccccc23)cc1`, for which the growth in the assay with DU-145 prostate was -78.3% (active); in the assay with K-562 leukemia it was -16.6% (active); in the assay with MALME-3M melanoma, -65.4% (active); in the assay with MDA-MB-231 breast, -40.5% (active); with RXF 393 renal it was -87.8% (active); in the assay on SF-268 CNS it was -5% (active). Moreover, the growth in the assay with SF-295 CNS is -75.8% (active); in the assay with SF-539 CNS, -83.4% (active); with UACC-257 melanoma it was -17.7% (active); in the assay with M14 melanoma, -35.8% (active); in the assay with HT29 colon it was 5.36% (active); in the assay on SNB-75 CNS, -42.5% (active). The growth with SNB-19 CNS is -62.9% (active); with U251 CNS it was -70.7% (active); with PC-3 prostate it was -43.8% (active); in the assay with SK-MEL-5 melanoma it was -86.4% (active); with UACC-62 melanoma, -45.8% (active); in the assay with LOX IMVI melanoma, -87.3% (active). Besides, the growth in the assay on SK-MEL-28 melanoma was -63.2% (active).
As for `CC1(C)CC(=O)CC2(C1)N=C(N)Nc1nc3ccccc3n12` (stereo not drawn), the growth was 115% in the assay with DU-145 prostate; 103% with K-562 leukemia; 104% in the assay on MALME-3M melanoma; 96.5% with MDA-MB-231 breast; 104% with RXF 393 renal; 107% with SF-268 CNS. Moreover, the growth is 108% in the assay with SF-295 CNS; 105% in the assay on SF-539 CNS; 106% in the assay on UACC-257 melanoma; 110% with M14 melanoma; 91.6% in the assay on HT29 colon; 82.3% with SNB-75 CNS. Further, the growth with SNB-19 CNS was 99.2%; in the assay on U251 CNS, 104%; in the assay with PC-3 prostate it was 95.7%; in the assay on SK-MEL-5 melanoma it was 97.4%; with UACC-62 melanoma it was 95.9%; with LOX IMVI melanoma it was 94.9%. For the same molecule, the growth in the assay on SK-MEL-28 melanoma is 101%.
Take `C[n+]1cc2c3c(ccc2c2ccc4cc5c(cc4c21)OCO5)OCO3`: the growth was -94.4% (active) in the assay on DU-145 prostate; -5.22% (active) in the assay on K-562 leukemia; -76.9% (active) in the assay on MALME-3M melanoma; -76.2% (active) in the assay with MDA-MB-231 breast; -77.1% (active) in the assay on RXF 393 renal; -93.1% (active) in the assay on SF-268 CNS. For the same molecule, the growth was -63.1% (active) in the assay on SF-295 CNS; -71.8% (active) in the assay on SF-539 CNS; -87.6% (active) with UACC-257 melanoma; -76.8% (active) in the assay on M14 melanoma; -84.9% (active) in the assay on HT29 colon; -78.8% (active) in the assay with SNB-75 CNS. The growth in the assay with SNB-19 CNS was -87.1% (active); in the assay with U251 CNS, -82.2% (active); in the assay with PC-3 prostate it was -72.8% (active); in the assay on SK-MEL-5 melanoma it was -99.4% (active); with UACC-62 melanoma, -66.7% (active); in the assay with LOX IMVI melanoma it was -73.9% (active). Besides, the growth with SK-MEL-28 melanoma is -92.1% (active).
